Measurements published in PubChem BioAssay AID1259312 (Keith Lab, Institute of Cancer Science, University of …, 2017).
Out of some 4,500 compounds screened, about 200 (4.4%) were called active. The entries come from a sample that favours actives as a whole. Unmarked numbers belong to inactive results.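 The calls were made as follows: active = cell survival measured by absorbance rises more than 2.5-fold over infected cells without compound; inactive = the rest.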

Test: survival after telomere uncapping, modulators, primary screen, cell-based (AID 1259312);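 also: virus expresses mutant telomerase RNA that uncaps telomeres and kills cells; compound added 2 days after infection so exposure lasts 3 days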
Details: HCT116 + Ad-hTR-mut, MTT, 5 d; at 10 µM, active compounds read high

Structure (SMILES) | fold change
Oc1c(Br)cc(Br)cc1C=Nc1ccc(Cl)cc1Cl | active
Clc1ccc(-c2nnc(SCc3nc(-c4ccccc4)no3)o2)cc1 | -1.07
O=C1N=C(N2CCOCC2)S/C1=C\C1=Cc2ccccc2OC1 | -1.34
N#CC1=C(N)C(C#N)=c2s/c(=C/c3cccc(F)c3)c(=O)n2C1c1cccc(F)c1 (centres undefined) | 3.89 (active)
Cn1cnnc1-c1ccc(N)cc1 | -1.13
Cc1ccc(C)c(-c2c(C#N)c(N)nc3c2CCCCC3)c1 | -1.2
COc1ccc(N2C(=O)/C(=C\N3CCN(C)CC3)SC2=S)cc1 | -1.11
CC(=O)C(C(C)=O)=C1OC(=O)c2ccccc21 | 1.3
O=C1C2C3c4ccccc4C(c4ccccc43)C2C(=O)N1c1ccc2ccccc2c1 (centres undefined) | 3.16 (active)
O=[N+]([O-])c1ccc(NS(=O)(=O)c2ccccc2)c([N+](=O)[O-])c1 | 3.49 (active)
c1ccc(-n2nnnc2SCSc2nnnn2-c2ccccc2)cc1 | 3.7 (active)
CC(C)(C)Sc1c(Br)cccc1Br | -2.29
O=S(=O)(c1ccc(Cl)cc1)N1CCc2ccccc21 | 4.39 (active)
NNC(=O)c1ccc(COc2ccc3c(c2)CCC3)o1 | -1.37
Cc1ccc(-c2c(C#N)c(N)nc3c2CCCC3)c(C)c1 | 1.09
O=c1[nH]c(=O)c2cc3c(=O)[nH]c(=O)c3cc12 | 2.77 (active)
COc1ccc(-c2nnc(N)o2)cc1 | 1.14
COC(=O)NNC(=O)CCCOc1ccc(Cl)cc1Cl | 1.34
O=C1C(=Cc2c[nH]c3ccccc23)C(=O)c2ccccc21 | -1.41
Nc1cc2[nH]c(=O)[nH]c2cc1N | -1.33
O=S(=O)(NCCCl)c1ccccc1 | -1.04
CN(Cc1cc(Br)cc(Br)c1N)C1CCCCC1 | -1.39
N#CC1=C(N)n2c(s/c(=C/c3ccc(Cl)cc3Cl)c2=O)=C(C#N)C1c1ccc(Cl)cc1Cl (centres undefined) | 1.33

Structure (SMILES) | fold change
O=C(O)CCC(=O)Nc1nccs1 | -1.01
O=S(=O)(Nc1cc(Cl)cc(Cl)c1)c1cccs1 | -1.41
Oc1c(Cl)cc(Cl)cc1C=Nc1ccc(Cl)cc1Cl | inactive
COc1ccc(S(=O)(=O)NC(C)C)cc1 | -1.48
CC1CCCN(S(=O)(=O)c2cc(Cl)ccc2Cl)C1 (centres undefined) | 3.18 (active)
NS(=O)(=O)c1ccc(N=Cc2cccs2)cc1 | 5.47 (active)
Oc1ccc(Br)cc1/C=N/c1ccccn1 | inactive
O=[N+]([O-])c1ccc(Cl)cc1NCCO | 2.39
Clc1ccc(N=Cc2cccc3ccccc23)nc1 | 1.13
Cc1sc(NC(=O)Cn2nc(C(F)(F)F)cc2C)c(C(N)=O)c1C | -1.23
Cc1cc(C)c2oc(-c3cc(N)ccc3Cl)nc2c1 | 1.24
Cc1[nH]nc2c1C1(CCSCC1)C(C#N)=C(N)O2 | -1.42
COc1nc(-c2ccccc2)cc(-c2ccccc2)c1C#N | 1.46
O=C(O)C1CC(=O)N(CC2CCCO2)C1 (centres undefined) | -1.58
O=C1OC(C2OC(=O)c3ccccc32)c2ccccc21 (centres undefined) | -2.64
CCCCCCCCCCCC(=O)Nc1nccs1 | -1.36
CN(C)c1ccc(C=Nc2ccc3[nH]c(=O)[nH]c3c2)cc1[N+](=O)[O-] | -1.64
c1ccc(-c2nc(-c3cccnc3)[nH]c2-c2ccccc2)cc1 | 1.14
CCCOC(=O)C1=C(C)NC2=C(C(=O)CC(C)(C)C2)C1c1ccc(C)o1 (centres undefined) | -1.43
COc1ccc(NS(=O)(=O)c2ccc(N=Cc3cc(Br)cc(Br)c3O)cc2)nn1 | inactive
CCOC(=O)C(C(C)=O)C(C(C)=O)C(=O)OCC (centres undefined) | 1.67
ClC(Cl)(Cl)C(c1ccc(Br)cc1)c1ccc(Br)cc1 | 3.49 (active)
Nc1cc2ccccc2cc1N | -1.17

Structure (SMILES) | fold change
O=C(C[n+]1ccccc1)c1ccc(Br)cc1 | -1.26
COC(=O)C1=C(N)C(C(=O)OC)=c2s/c(=C/c3cccnc3)c(=O)n2C1c1cccnc1 (centres undefined) | 1.8
OC(c1ccccc1)c1nc2ccccc2[nH]1 (centres undefined) | -1.08
N#Cc1c(-c2ccc(Cl)cc2Cl)csc1N | -1.22
CN=C1S/C(=C/c2ccc(C)o2)C(=O)N1C | -1.34
C1=CN(c2ccccc2)C(C=NCc2ccccc2)=CS1 | 3.25 (active)
O=C1NC(=S)S/C1=C/c1ccc(-c2cccc(C(F)(F)F)c2)o1 | 1.1
N#CC1=C(N)C(C#N)(C#N)C2=CCCC2C12CCCCC2 (centres undefined) | 2.06
CCOC(=O)/C(=C\C1=CC=C([N+](=O)[O-])C1)NC(=O)c1cccc(C)c1 | 2
Cc1nc2ccc3ccccc3c2s1 | -2.18
COc1ccc(C2C3=C(Nc4ncnn42)c2ccccc2CC3)cc1OC (centres undefined) | inactive
COc1ccc(S(=O)(=O)N2CCCc3ccccc32)cc1 | -1.9
Cn1c(=O)n(C)c2cc(S(=O)(=O)N3CCCCC3)ccc21 | -4.28
Cc1cccc(NS(=O)(=O)c2cc(Cl)ccc2Cl)n1 | 1.41
OCC1(O)OC[C@H](O)[C@@H](O)[C@@H]1O (some centres undefined) | 2.95 (active)
O=C(c1ccc(COc2ccc(Cl)cc2Cl)o1)n1cc(Br)cn1 | -1.16
Cc1cc(C)nc(SCCC(=O)O)n1 | -2.76
COc1ccc(S(=O)(=O)N2CCN(CCO)CC2)cc1 | -1.24
Nc1nc(C=C(Cl)Cl)cs1 | 1.63
O=C1NC(=S)S/C1=C/c1ccc(O)cc1 | 3.65 (active)
c1csc(CNc2ccc(NCc3cccs3)cc2)c1 | 1.24
CCCCn1c(COc2ccc(Cl)cc2)n[nH]c1=S | -1.76
c1ccc(-c2nc(Sc3nc(-c4ccccc4)nc4ccccc34)c3ccccc3n2)cc1 | -1.53

Structure (SMILES) | fold change
O=[N+]([O-])c1ccc(N2CCCCC2)cc1N1CCOCC1 | -1.29
c1csc(-c2nc3sc(-c4cccs4)nc3s2)c1 | -2.65
O=[N+]([O-])c1ccc2c(c1)oc1ccc(S(=O)(=O)N3CCCC3)cc12 | 1.12
O=[N+]([O-])c1cccc(S(=O)(=O)N2CCCC2)c1 | 3.3 (active)
CCc1cc(C=C(Cl)Cl)oc(=O)c1C | -1.84
N#CC(C#N)=Cc1ccc(-c2cccc(C(F)(F)F)c2)o1 | 2.62 (active)
CCOC(=O)c1nonc1N | 3.82 (active)
Cc1cccc(-c2cc(=O)c3cc(Br)ccc3o2)c1 | 1.11
c1ccc(CC2=NCCN2)cc1 | -1.2
O=S(=O)(Nc1cc(Cl)cc(Cl)c1)c1ccc(Cl)cc1 | 4.93 (active)
O=C1Nc2ccccc2C1=Nc1cccc(Cl)c1 | inactive
O=C(O)c1csc2c1CCCC2 | 2.51 (active)
O=C1Oc2ccccc2C2Oc3c(c(=O)oc4ccccc34)C3(C(=O)Nc4ccccc43)C12 (centres undefined) | -1.57
O=[N+]([O-])c1ccc(N2CCN(S(=O)(=O)c3cc(Cl)ccc3Cl)CC2)cc1 | 5.36 (active)
O=C(O)C(C(=O)O)C1C=CCC1 (centres undefined) | 1.13
CC(=O)NS(=O)(=O)c1ccc(N)cc1 | -1.73
N#C/C(=C/c1ccncc1)C(N)=S | -1.8
COc1cccc(OC)c1-c1noc(CSc2nc3ccccc3o2)n1 | -1.15
O=S(=O)(Nc1cccc2ccccc12)N1CCCCC1 | -1.29
Cn1c(-c2ccccc2)c(NC(=O)c2ccccc2Cl)c(=O)n1C | -1.22
O=S(=O)(Oc1ccc(N=Cc2cccs2)cc1)c1ccc(Cl)cc1 | 2.24
COc1ccc2[nH]c(=O)c(=O)[nH]c2c1 | 1.16
O=c1[nH]nc(C[N+](=O)[O-])c2ccccc12 | 1.05

Structure (SMILES) | fold change
O=[N+]([O-])c1ccc(N2CCCC2)cc1Sc1cccc2cccnc12 | 1.11
c1ccc(N=C(Nc2ccccc2)N2CCOCC2)cc1 | 1.32
Clc1ccc(CSc2nnc(-c3ccccc3Cl)o2)c(Cl)c1 | 3.91 (active)
CCCCNC(=O)OCCSC(=S)NCCC | 2.45
O/N=C(\c1ccccc1)C(O)c1ccccc1 (centres undefined) | -1.85
N#CC(C(N)=S)=P(c1ccccc1)(c1ccccc1)c1ccccc1 | -1.25
COc1cc(C2C(C(=O)OC3CCCCC3)=C(C)NC3=C2C(=O)CC(C)(C)C3)cc(OC)c1OC (centres undefined) | -1.82
N[C@@H](CSCC(=O)O)C(=O)O | 2.87 (active)
Clc1ccccc1/C=C/c1nnc(-c2ccccc2Cl)o1 | -1.03
O=C(Nc1sc2c(c1C(=O)O)CCCCC2)c1cccs1 | -1.49
Cc1cc(C)n2[nH]c(=O)c([N+](=O)[O-])c2n1 | 1.66
O=C1NC(=O)/C(=C\c2ccc(-c3cccc(C(F)(F)F)c3)o2)S1 | -1.8
NC(=O)c1c(NC(=O)CN2CCOCC2)sc2c1CCCC2 | -1.32
COC(=O)Nc1ncc(CN2CCOCC2)s1 | -2.39
O=C(Nc1ccc(F)cc1)Nc1nncs1 | -1.15
CC(=O)N1c2ccccc2C2(C)C(C1(C)C)C2(Cl)Cl (centres undefined) | 4.16 (active)
CC1=C(C(=O)OCC2CCCO2)C(c2ccc(C)o2)C2=C(CCCC2=O)N1 (centres undefined) | 1.18
c1ccc(-c2ccc(CSc3nc4ccccc4o3)cc2)cc1 | -1.02
CNc1oc(/C=C/c2ccccc2)nc1S(=O)(=O)c1ccc(Cl)cc1 | -1.12
O=C1CCCC2=C1C(c1ccco1)C1=C(N2)c2ccccc2C1=O (centres undefined) | -5.38
O=S(=O)(NC1CCCCCC1)c1ccc(F)cc1 | -1.23
COc1cc(OC)cc([C@@H]2[C@@H](C(C)(C)C)C(C#N)(C#N)[C@H]3C=Cc4ccccc4N23)c1 | 1.39
